PubChem BioAssay (Tox21)
Records with an inconclusive call do not appear. The source made the active and inactive calls. Unless noted, calls follow the shape of the dose curve; as a rule, active = well fitted curve in the direction sought with a large enough effect in the repeat runs; inconclusive = weak or mixed curves; inactive = no such curve, though single readings can be large; an effect the other way counts as inactive or inconclusive.

What was measured:
[1] = qHTS assay to identify small molecule antagonists of the androgen receptor (AR) signaling pathway using the MDA cell line in the presence of 0.5 nM R1881 - cell viability counter screen (AID 1259242); also: nearly all actives have a fitted effect of over 45% in size; also: potency is read from the fitted curve at half-maximal effect
Outline: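 MDA-kb2 cells (human breast carcinoma, stably carrying MMTV-luciferase reporter) were exposed to compounds with 0.5 nM R1881 (final) for 16 hr at 37C, 0% CO2; viability then read as live-cell protease fluorescence (CellTiter-Fluor, 30 min) in the same wells.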

[2] = molecular target: Androgen receptor (Homo sapiens) (UniProt P10275); assay: qHTS assay to identify small molecule antagonists of the androgen receptor (AR) signaling pathway using the MDA cell line in the presence of 0.5 nM R1881 (AID 1259243); also: nearly all actives have a fitted effect of over 50% in size; also: potency is read from the fitted curve at half-maximal effect
Outline: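 MDA-kb2 human breast carcinoma cells carrying an MMTV-luciferase reporter (AR- and GR-responsive) were plated, rested 5 hr at 37C, dosed with compounds, then stimulated with 0.5 nM R1881 (final) for 16 hr; luminescence was read after ONE-Glo.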

[3] = qHTS assay to identify small molecule HDAC inhibitors (AID 1259364); also: top concentration of the series differs between compounds; nearly all actives have a fitted effect of over 45% in size
Outline: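 Wild-type HCT-116 cells were plated overnight, exposed to compounds for 2 h at 37 °C, then given HDAC-Glo class I/II luminogenic reagent for 30 min at room temperature before luminescence was read.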

[4] = qHTS assay to identify small molecule HDAC inhibitors - cell viability counter screen (AID 1259365); also: series mostly up to about 92 µM; nearly all actives have a fitted effect of over 50% in size
Outline: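 HCT-116 wild-type, overnight attachment; 2hr drug exposure, 37C; CellTiter-Glo luminescent ATP readout after 30min RT.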

[5] = qHTS assay to identify small molecule agonists of the sonic hedgehog signaling (Shh) pathway - cell viability counter screen (AID 1259366); also: nearly all actives have a fitted effect of over 50% in size; also: potency is read from the fitted curve at half-maximal effect
Outline: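 Compounds in DMSO were pin-transferred onto 3T3 Gli1-Luc cells that had settled 4hr; plates then stood 24hr at 37C and 5% CO2. One hour before the end, CellTiter-Fluor was added and fluorescence recorded.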

[6] = qHTS assay to identify small molecule agonists of the sonic hedgehog signaling (Shh) pathway (AID 1259368; calls by dose curve; also: series mostly up to about 92 µM; nearly all actives have a fitted effect of over 15% in size)
Outline: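 NIH/3T3-derived 3T3Gli1-Luc cells carrying a stably integrated Gli1 response element–firefly luciferase reporter were plated, left 4 hr at 37 C, then given compounds in DMSO for 24 hr. Luminescence was read 30 min after adding luciferase reagent.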

[7] = qHTS assay to identify small molecule antagonists of the sonic hedgehog signaling (Shh) pathway (AID 1259369; calls by dose curve; also: nearly all actives have a fitted effect of over 45% in size)
Outline: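 NIH/3T3-derived 3T3Gli1-Luc cells with stably integrated Gli1-Luc reporter were preincubated 4hr at 37 C, then given compounds in DMSO plus Shh conditioned medium and incubated 24hr. Firefly luciferase luminescence read after 30min reagent at room temperature.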

[8] = qHTS assay to identify small molecule antagonists of the sonic hedgehog signaling (Shh) pathway - cell viability counter screen (AID 1259367); also: nearly all actives have a fitted effect of over 55% in size; also: potency is read from the fitted curve at half-maximal effect
Outline: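 NIH/3T3-derived Gli1-Luc reporter cells, 2,000/well, plated 4 hr before compound addition, then stimulated with conditioned medium for 24 hr at 37C. Viability measured in the same wells by CellTiter-Fluor fluorescence, reagent added at 23 hr for 1 hr.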

[9] = molecular target: Estrogen receptor (Homo sapiens) (UniProt P03372); assay: qHTS assay to identify small molecule antagonists of the estrogen receptor alpha (ER-alpha) signaling pathway using the BG1 cell line in the presence of 0.1 nM 17-beta-estradiol (AID 1259244); also: nearly all actives have a fitted effect of over 50% in size; also: potency is read from the fitted curve at half-maximal effect
Outline: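 VM7Luc4E2 cells (endogenous full-length ER-alpha, stable 4xERE-luciferase) were grown 5 days in phenol red-free medium with charcoal-stripped FBS, then exposed 22 h at 37C to compounds plus 0.1 nM (final) 17beta-estradiol; ONE-Glo luminescence read-out.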

[10] = qHTS assay to identify small molecule phospholipidosis (PLD) inducers (AID 1259344; active = well fitted curve in the direction sought with a large enough effect; an effect the other way counts as inactive or inconclusive)
Outline: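 HepG2 cells, 900/well, treated with compound plus LipidTOX Red for 24 h at 37 C; amiodarone positive and DMSO negative controls. Fixed with paraformaldehyde/Hoechst, then high-content imaging scored LipidTOX pit count and integrated intensity per well and per cell.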
% is scaled to controls: 0 for no effect and ±100 for the full control effect.

Sequence of Androgen receptor (Homo sapiens) (P10275 whole entry, looked up): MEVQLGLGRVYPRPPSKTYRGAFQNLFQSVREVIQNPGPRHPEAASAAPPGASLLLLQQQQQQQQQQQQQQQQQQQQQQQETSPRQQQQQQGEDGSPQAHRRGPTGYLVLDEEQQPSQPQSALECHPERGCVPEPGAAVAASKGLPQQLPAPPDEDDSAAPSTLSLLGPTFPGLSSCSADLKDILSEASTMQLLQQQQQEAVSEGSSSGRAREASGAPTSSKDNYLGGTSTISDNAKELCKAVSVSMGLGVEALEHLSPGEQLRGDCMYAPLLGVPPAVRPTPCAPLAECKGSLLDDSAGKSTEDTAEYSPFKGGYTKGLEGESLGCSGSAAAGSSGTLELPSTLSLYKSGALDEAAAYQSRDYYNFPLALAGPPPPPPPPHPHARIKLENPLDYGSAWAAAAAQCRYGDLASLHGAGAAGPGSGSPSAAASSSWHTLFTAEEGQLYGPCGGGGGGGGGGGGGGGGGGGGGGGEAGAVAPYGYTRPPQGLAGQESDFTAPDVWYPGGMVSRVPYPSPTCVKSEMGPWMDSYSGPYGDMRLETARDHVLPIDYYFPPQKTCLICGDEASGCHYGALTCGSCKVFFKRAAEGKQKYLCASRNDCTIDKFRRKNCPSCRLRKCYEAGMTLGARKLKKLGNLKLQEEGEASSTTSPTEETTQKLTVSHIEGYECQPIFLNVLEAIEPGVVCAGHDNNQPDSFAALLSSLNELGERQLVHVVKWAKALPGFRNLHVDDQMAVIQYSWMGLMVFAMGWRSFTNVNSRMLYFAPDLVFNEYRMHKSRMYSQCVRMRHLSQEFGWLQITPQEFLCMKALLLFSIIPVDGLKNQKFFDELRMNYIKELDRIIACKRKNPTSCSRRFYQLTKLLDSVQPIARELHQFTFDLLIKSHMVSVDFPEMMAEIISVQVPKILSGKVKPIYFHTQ
Sequence of Estrogen receptor (Homo sapiens) (P03372 whole entry, looked up): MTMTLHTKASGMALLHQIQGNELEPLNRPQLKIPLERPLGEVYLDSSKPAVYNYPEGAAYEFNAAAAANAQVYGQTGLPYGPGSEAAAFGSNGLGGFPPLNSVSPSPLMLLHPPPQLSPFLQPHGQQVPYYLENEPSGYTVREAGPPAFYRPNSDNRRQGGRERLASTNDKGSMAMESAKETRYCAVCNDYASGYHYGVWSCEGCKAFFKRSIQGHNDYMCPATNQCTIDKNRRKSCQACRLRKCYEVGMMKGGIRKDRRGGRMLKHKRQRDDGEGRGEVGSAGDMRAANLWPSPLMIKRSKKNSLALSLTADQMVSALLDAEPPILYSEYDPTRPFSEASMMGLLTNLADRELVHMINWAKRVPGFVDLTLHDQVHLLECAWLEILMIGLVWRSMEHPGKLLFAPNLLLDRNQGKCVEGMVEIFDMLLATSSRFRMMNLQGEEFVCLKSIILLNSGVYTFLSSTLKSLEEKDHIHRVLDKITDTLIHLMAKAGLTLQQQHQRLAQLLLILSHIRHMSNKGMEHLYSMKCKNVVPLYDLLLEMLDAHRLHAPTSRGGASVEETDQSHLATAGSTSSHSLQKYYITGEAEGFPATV

CCCCCCCC/C=C\CCCCCCCC(N)=O
inactive: Potency [1] | Potency [2] | Potency [3] | outcome [4] | Potency [5] | outcome [6] | Potency [7]

O=C(O)c1cccc(N(Cc2cccnc2)c2ccc(OC(F)F)c(OC(F)F)c2)c1
inactive: Potency [1] | Potency [3] | outcome [4] | Potency [5] | Potency [8] | outcome [6]
active: Potency [2] 24.3 µM

CC(=O)N(O)CCCCCNC(=O)CCC(=O)N(O)CCCCCNC(=O)CCC(=O)N(O)CCCCCN
inactive: Potency [1] | Potency [2] | Potency [9] | Potency [10] | Potency [3] | outcome [4] | Potency [8] | outcome [6] | Potency [7]

CCCCOC(O)CC (stereo unspecified)
inactive: Potency [1] | Potency [2] | Potency [9] | Potency [3] | outcome [4] | Potency [5] | Potency [8] | outcome [6] | Potency [7]

C1CCC2OC2C1 (stereo unspecified)
inactive: Potency [1] | Potency [2] | Potency [9] | Potency [3] | outcome [4] | Potency [8] | outcome [6] | Potency [7]

CCN(CC)C(C)CN1c2ccccc2Sc2ccccc21 (stereo unspecified)
inactive: Potency [1] | Potency [9] | Potency [10] | Potency [3] | outcome [4] | Potency [5] | Potency [8] | outcome [6] | Potency [7]

O=C(O)Cc1sc(-c2ccccc2)nc1-c1ccc(Cl)cc1
inactive: Potency [1] | Potency [2] | Potency [9] | Potency [10] | Potency [3] | outcome [4] | Potency [5] | Potency [8] | outcome [6] | Potency [7]

NC(N)=NN=C(/C=C/c1ccc([N+](=O)[O-])o1)/C=C/c1ccc([N+](=O)[O-])o1
active: Potency [1] 6.68 µM | Potency [2] 1.88 µM | Potency [5] 2.37 µM | Potency [8] 2.37 µM
inactive: Potency [9] | Potency [10] | Potency [3]

O=C(O)COC(=O)Cc1ccccc1Nc1c(Cl)cccc1Cl
inactive: Potency [1] | Potency [2] | Potency [9] | Potency [10] | outcome [4] | Potency [5] | Potency [8] | outcome [6] | Potency [7]

CCCCCCc1ccc(N)cc1
inactive: Potency [1] | Potency [2] | Potency [9] | Potency [3] | outcome [4] | Potency [8] | outcome [6] | Potency [7]

CCC(C)N(C)C(=O)c1cc2ccccc2c(-c2ccccc2Cl)n1 (stereo unspecified)
active: Potency [2] 28 µM
inactive: Potency [1] | Potency [9] | Potency [3] | outcome [4] | outcome [6] | Potency [7]

CC(=O)N(CC(=O)N(C)C)c1ccccc1
inactive: Potency [1] | Potency [2] | Potency [9] | Potency [3] | outcome [4] | Potency [5] | Potency [8] | outcome [6]

CC(C)c1ccc2c(C(C)C)cc(C(C)C)c(S(=O)(=O)O)c2c1
inactive: Potency [1] | Potency [2] | Potency [9] | Potency [3] | outcome [4] | Potency [5] | Potency [8] | outcome [6] | Potency [7]

COCCOCCOCCOCCOC
inactive: Potency [1] | Potency [2] | Potency [9] | Potency [3] | outcome [4] | Potency [8] | outcome [6] | Potency [7]

O=C(O)C(c1ccc(Cl)cc1)c1ccc(Cl)cc1
inactive: Potency [1] | Potency [9] | Potency [3] | outcome [4] | Potency [5] | Potency [8] | outcome [6]

CCOc1cc(OCC)c(C(=O)CCC(=O)O)cc1OCC
inactive: Potency [1] | Potency [9] | Potency [10] | Potency [3] | outcome [4] | Potency [5] | Potency [8] | outcome [6] | Potency [7]

CCCCCCCCCC=O
inactive: Potency [1] | Potency [9] | Potency [3] | outcome [4] | Potency [5] | Potency [8] | outcome [6] | Potency [7]

Nc1nc(N)c2nc(CNc3ccc(C(=O)N[C@@H](CCC(=O)O)C(=O)O)cc3)cnc2n1
inactive: Potency [1] | Potency [9] | Potency [10] | Potency [3] | outcome [4] | Potency [8] | outcome [6]

N=C(N=C(N)N)N1CCOCC1
inactive: Potency [1] | Potency [9] | Potency [10] | outcome [4] | Potency [5] | Potency [8] | outcome [6]

CC(C)(C)c1cc(CCC(=O)OCC(COC(=O)CCc2cc(C(C)(C)C)c(O)c(C(C)(C)C)c2)(COC(=O)CCc2cc(C(C)(C)C)c(O)c(C(C)(C)C)c2)COC(=O)CCc2cc(C(C)(C)C)c(O)c(C(C)(C)C)c2)cc(C(C)(C)C)c1O
inactive: Potency [1] | Potency [9] | Potency [3] | outcome [4] | Potency [5] | Potency [8] | outcome [6]

Nc1ccc(C(=O)N2CC3CC(CN(Cc4ccccc4)C3)C2)cc1
inactive: Potency [1] | Potency [9] | Potency [3] | outcome [4] | Potency [5] | Potency [8] | outcome [6]

O=C(NN1CCCC1)NS(=O)(=O)c1ccc(Cl)cc1
inactive: Potency [1] | Potency [9] | PLD induction [10] 14% [at 7.66 µM] | Potency [3] | outcome [4] | outcome [6]

CCCCOCCOCCOCCOCCO
inactive: Potency [1] | Potency [9] | Potency [3] | outcome [4] | Potency [5] | Potency [8] | outcome [6] | Potency [7]

CCN1CCC[C@H]1CNC(=O)c1c(OC)ccc(Br)c1OC
inactive: Potency [1] | Potency [9] | Potency [10] | Potency [3] | outcome [4] | Potency [5] | Potency [8] | outcome [6] | Potency [7]

CCOC(=S)SSC(=S)OCC
inactive: Potency [1] | Potency [9] | Potency [10] | Potency [3] | outcome [4] | Potency [5] | Potency [8] | outcome [6] | Potency [7]

Cc1nc2ccccc2n1Cc1ccc(Cl)cc1
inactive: Potency [10] | Potency [3] | outcome [4] | Potency [8] | outcome [6]
active: Potency [1] 5.96 µM | Potency [9] 2.11 µM
